# Source: PubChem BioAssay
# CHX counter: affects cycloheximide protein synthesis inhibition readout, counter-screen; cell reporter, cycloheximide protein synthesis inhibition counterscreen; max response, %; 300,000 compounds, 12% hits; AID 2314; in the data active = max response mostly above about 13%, no sharp cut-off; inactive = mostly below about 14%; note: read at 38.3 µM for the half of the compounds with a filed dose; 0% is about no effect
# Giardia FBPA inh: blocks Giardia fructose-bisphosphate aldolase activity; A8B2U2; purified Giardia FBPA; Potency, µM (highest dose often 59.6 µM), inactives show top-dose activity, negative = inhibition, usual class: inhibitors; 290,000 compounds, 0.71% hits; note: potency is the fitted concentration of half-maximal effect; % is set by controls: 0 for no effect and ±100 for the full control effect; nearly all actives have a fitted effect of over 55% in size
# Target sequence (A8B2U2 whole entry, looked up): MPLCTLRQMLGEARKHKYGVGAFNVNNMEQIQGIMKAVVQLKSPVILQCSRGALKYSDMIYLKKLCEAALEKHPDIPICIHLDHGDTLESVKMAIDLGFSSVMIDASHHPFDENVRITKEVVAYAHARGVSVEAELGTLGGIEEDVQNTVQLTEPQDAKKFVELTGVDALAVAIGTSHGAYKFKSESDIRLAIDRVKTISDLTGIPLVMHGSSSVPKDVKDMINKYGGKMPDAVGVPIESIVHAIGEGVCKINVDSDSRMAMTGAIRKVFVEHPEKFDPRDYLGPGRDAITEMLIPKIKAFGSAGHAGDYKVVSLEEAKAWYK
#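 Giardia FBPA (40 nM reagent) was preincubated 10 min at RT with compound (up to 57.5 uM final), then substrate plus GAPDH/TPI/NAD/arsenate coupling system with diaphorase/resazurin was added; resorufin fluorescence (525/598 nm) was read after 20 min.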
# TbPYK inhibitor: T. brucei pyruvate kinase inhibition; 410,000 compounds, 0.12% hits; TbPYK enzyme, Kinase-Glo Plus ATP luminescence, 45 min; Q57TT1; AID 624173; Potency, µM (highest dose often 76.8 µM), without a hit: at the highest dose activity, negative = inhibition, usual class: inhibitors; note: potency is the fitted concentration of half-maximal effect; % is set by controls: 0 for no effect and ±100 for the full control effect; nearly all actives have a fitted effect of over 50% in size
#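 Activity of T. brucei pyruvate kinase was followed by Kinase-Glo Plus luminescence after the enzyme reacted 45 min at room temperature with 130 uM ADP (final) and substrate. Test compounds were added before ADP at multiple concentrations.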
# LmPK inh: inhibitors of Leishmania mexicana pyruvate kinase; Q27686; purified LmPK, Kinase-Glo ATP luminescence, 1 h; Potency, µM (series often up to 57.5 µM), inactives show top-dose activity change, negative = inhibition, hits mostly inhibitors; 290,000 compounds, 0.37% hits; AID 1721; note: potency is the fitted concentration of half-maximal effect; % is set by controls: 0 for no effect and ±100 for the full control effect
#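 Pyruvate kinase activity monitored as ATP production (luciferase luminescence). Conditions: 0.1 nM enzyme, 0.5 mM PEP, 0.1 mM ADP, 1 h, RT; normalized against uninhibited and no-enzyme wells.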
# Shiga toxin inh: blocks Shiga toxin action in Vero cells. 290,000 compounds, 9.2% hits. inhibition, % at 38.7 µM. Vero cells, Shiga toxin protein synthesis inhibition reporter. AID 2315; in the data active = inhibition mostly above about 28%, no sharp cut-off; inactive = mostly below about 43%; note: 0% is about no effect
# RE007 growth inh: less growth of the S. pombe RE007 Vpr strain; S. pombe RE007 Vpr strain, BacTiter-Glo ATP luminescence, 24 h; 360,000 compounds, 0.21% hits; Potency, µM (series often up to 92.2 µM), inactives show top-dose activity change, negative = less growth, hits mostly inhibitors; active = well fitted falling curve with a large enough effect; inconclusive = small, poorly fitted or top-dose-only effect; inactive = no such curve, though single readings can be large or run the other way; note: potency is the fitted concentration of half-maximal effect; % is set by controls: 0 for no effect and ±100 for the full control effect; nearly all actives have a fitted effect of over 50% in size
#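 Fission yeast RE007 carrying one integrated HIV-1 vpr copy, seeded at OD 0.01 in PMG+AL medium with 23 nL pinned compound. Grown 24 h at 30 degrees; viability read by BacTiter-Glo luminescence after 5 min.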
# An asterisk follows results filed as active; ? = inconclusive; · = not tested or not shown; + = active, no number; ! = repeats disagree; [ ] = another dose, or the depositor's remark. Shown is part of a subset that was picked to be rich in hits. Unless noted, calls come from the whole dose curve; as a rule, active = well fitted curve in the direction sought with a large enough effect; inconclusive = small, poorly fitted or top-dose-only effect, or another doubt; inactive = no such curve, though single readings can be large; an effect the other way counts as inactive or inconclusive.
SMILES,CHX counter,Giardia FBPA inh,TbPYK inhibitor,LmPK inh,Shiga toxin inh,RE007 growth inh
O=C(Nc1ccc2nc(SCC(=O)N3CCCc4ccccc43)sc2c1)c1cccc(F)c1,·,·,1%,·,·,·
CC(C)NC(=O)C1(C)CCCN1C(=O)c1cc(C#N)cs1 (configuration not stated),·,·,1%,·,·,4%[18.4 µM]
CC1C/C(=N/NC(=O)c2ccc(CSc3nc4ccccc4[nH]3)cc2)CC(C)(C)C1 (configuration not stated),6,-1%,-15%,1%,17,-4%
Cn1c(=O)[nH]c(=O)c2c1nc(NCCCO)n2Cc1ccc(F)cc1,16,11%,-1%,-8%,79*,16%
Cc1ccc(NC(=O)Cn2c(=O)n(CCC(=O)NCc3ccccc3Cl)c(=O)c3ccccc32)c(C)c1,·,·,5%,·,·,·
O=C(N/N=C/c1ccco1)c1cc(-c2ccccc2)n[nH]1,20*,0%,-2%,0%,46*,13%
Cc1ccc(C(=O)OCC(=O)NCc2cccs2)cc1S(=O)(=O)N1CCOCC1,12,2%,2%,5%[11.5 µM],-10,14%
C=CCNc1nc(N)c(C(=O)c2ccc3c(c2)OCO3)s1,26*,-20%,2%,4%,87*,15%
Cc1cc2oc(=O)cc(CN3CCCCC3)c2cc1O,27*,-7%,3%,2%,26,7%
CCN(CC)C(=O)c1cc(-c2ccc(Br)cc2)on1,47*,11%,-7%,0%,90*,-6%
C/C(=N\NC(=O)c1ccncc1)c1cccs1,48*,-5%,-5%,-11%,63*,-3%
O=C(CSC1=Nc2ccccc2C2=NC(Cc3ccccc3)C(=O)N12)Nc1ccccc1F (configuration not stated),·,·,5%,·,·,·
COCCN(C)C(=O)CCc1nnc(Cc2ccc(-c3ccccc3)cc2)o1,10,4%,2%,-6%,-15,17%
Cc1sc2ncn(CC(=O)N3CCN(c4ccccc4)CC3)c(=O)c2c1S(=O)(=O)N1CCC(C)CC1,·,·,1%,·,·,·
Cc1ccc2c(CNCc3ccco3)cc(=O)oc2c1,38*,2%,7%,5%,55*,1%
CC1CCc2ccccc2N1CC(=O)Nc1cccc(S(=O)(=O)N2CCCC2)c1 (configuration not stated),·,·,-10%,·,·,8%
CC(C)Oc1ccc(C2CC(=O)N(c3ccc(C(=O)O)cc3)C2=O)cc1 (configuration not stated),-2,4%,4%,1%,-11,2%
O=C(Nc1nc2ccc(Cl)cc2s1)c1ccc(Br)o1,34*,1%,4%,-6%,87*,-13%
COc1ccc(CNC(=O)NC2CCCCC2)cc1,26*,-1%,11%,-1%,33*,14%
CCOc1ccc(NC(=O)CSc2nccn2-c2cccc(C)c2C)cc1,·,·,-1%,·,·,·
Cc1ccc(CCNC(=O)CCSCc2ccccc2Cl)cc1,·,·,-3%,·,·,·
O=C(NCc1csc(-c2ccccc2)n1)c1cc(F)cc2c1OCOC2,45*,2%,-4%,5%,83*,-3%
CC1(c2ccccc2)CC(C)(C)N(C(=O)c2cccc(Cl)c2)c2ccccc21 (configuration not stated),·,·,4%,·,·,·
O=C(Nc1ccccc1F)c1ccc([N+](=O)[O-])s1,38*,-5%,2%,0%,83,?
C[C@@H]1CCCCO[C@H](CN(C)C(=O)C2CCCCC2)[C@@H](C)CN([C@H](C)CO)C(=O)c2cc(N(C)C)ccc2O1,·,·,?,·,·,28%
SMILES,CHX counter,Giardia FBPA inh,TbPYK inhibitor,LmPK inh,Shiga toxin inh,RE007 growth inh
Nn1c(SCc2ccccc2)nnc1-c1ccco1,9.3*,15%,4%,2%,2,5%
Cn1c(CN2CCN(C(=O)c3ccccc3)CC2)nc2cc([N+](=O)[O-])ccc21,19*,-3%,2%,1%,46*,-15%
Cc1ccc(-c2noc(C3CCCN(C(=O)c4ccc(F)cc4F)C3)n2)cc1 (configuration not stated),15*,-1%,-2%,1%,17,5%
Cc1ccc2onc(CC(=O)Nc3ccc(C(C)C)cc3)c2c1,·,·,7%,·,·,·
CCOC(=O)c1ccc(NC(=O)Nc2ccc(S(N)(=O)=O)cc2)cc1,-2,4%,0%,-1%,-2,4%
Cc1cccc2sc(N(CCCN(C)C)C(=O)c3ccc(S(=O)(=O)N4CCc5ccccc5C4)cc3)nc12,18,-10%,7%,7%,15,6%
CCCCCCCNC1=CC(=O)CC(c2ccco2)C1 (configuration not stated),19*,-20%,2%,2%,13,13%
COC(=O)c1ccc(C(=O)NC(=S)Nc2ccc3nc(SC)sc3c2)cc1,11*,2%,-9%,-3%,11,15%
Cc1ccc(S(=O)(=O)Nc2ccccc2C(=O)N2CCCCC2)cc1,-1,·,5%,-9%,-3,-13%
COc1ccc(/C=N/Nc2nonc2N)c(OC)c1,14,5%,-2%,2%,47,-4%
N#C/C(=C\c1cccc(OCC(=O)O)c1)c1nc2ccccc2[nH]1,25*,?,0%,-1%,36,-3%
C=C(C)C1CC=C(C)/C(=N\NC(=S)Nc2ccc(C)cc2)C1 (configuration not stated),23*,10%,2%,4%,54*,·
CCC(=O)Nc1nc2ccc3nc(C)sc3c2s1,55*,1%,-6%,0%,62*,-1%
Cc1cccc(NC(=O)CSc2nc(=O)n(CCCN3CCOCC3)c3c2CCCC3)c1C,·,·,-8%,·,·,2%
O=C(O)c1ccc(C2Nc3ccccc3C(=O)N2Cc2ccccc2)cc1 (configuration not stated),4,7%,3%,-6%,-5,13%
Cc1cc(O)c(C(=O)c2cnc3c(c2)COc2ccccc2-3)cc1Cl,·,·,-8%,·,·,·
O=C1CCN(C(=O)Cc2ccccc2)c2ccccc21,·,·,2%,·,·,-2%
Nc1nn2cc(-c3ccc(Br)cc3)nc2c2ccccc12,62*,-5%,-4%,?,125*,?
Nc1ccc(C(=O)Nc2nccs2)cc1,33*,-11%,-4%,-20%,125*,-6%
